Reference: PubChem BioAssay
Values without a mark were called inactive. Activity calls are given as the source filed them.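 The calls were made as follows: active = inhibition above the hit cutoff set in the earlier primary screen (cut at about 27% in these data); inactive = the rest.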

Target: Protein phosphatase methylesterase 1 (Homo sapiens) (UniProt Q9Y570)
Experiment: human PME-1 methylesterase inhibition confirmation – biochemical, fluorescence polarization, FP-Rh probe, triplicate (AID 2171);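 also: 0% = enzyme with DMSO and 100% = wells lacking PME-1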
Conditions: recombinant PME-1, FP-Rh probe fluorescence polarization; at 5.9 µM; hits give high values

Sequence of Protein phosphatase methylesterase 1 (Homo sapiens) (Q9Y570 whole entry, looked up): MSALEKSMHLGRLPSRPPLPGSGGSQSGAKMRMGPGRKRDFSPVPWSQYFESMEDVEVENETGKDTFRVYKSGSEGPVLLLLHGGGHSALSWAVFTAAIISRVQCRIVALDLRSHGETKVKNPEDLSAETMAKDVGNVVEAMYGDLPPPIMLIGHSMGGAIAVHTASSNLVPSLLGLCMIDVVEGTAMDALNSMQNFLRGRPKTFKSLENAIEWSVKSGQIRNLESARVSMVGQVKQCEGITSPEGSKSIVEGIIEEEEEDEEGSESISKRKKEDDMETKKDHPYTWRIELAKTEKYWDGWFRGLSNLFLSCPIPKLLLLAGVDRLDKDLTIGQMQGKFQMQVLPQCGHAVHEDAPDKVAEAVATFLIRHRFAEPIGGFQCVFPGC

| SMILES | inhibition |
| --- | --- |
| Oc1[nH]c2ccccc2c1N=Nc1nc2ccccc2s1 | 14.1% |
| Nc1[nH]n(-c2ccccc2)c(=O)c1N=Nc1ccc2ncsc2c1 | 31.1% (active) |
| CCn1c2ccccc2c2cc(NC(=O)c3ccccc3[N+](=O)[O-])ccc21 | 20.3% |
| O=C(Nc1cccc(-c2csc(Nc3ccc(Cl)cc3)n2)c1)c1cc([N+](=O)[O-])cc(C(F)(F)F)c1 | -16.1% |
| Cc1cc(N)ccc1N1CCCC1 | 7.13% |
| Cc1ccc(S(=O)(=O)N2CCOCC2)cc1NC(=O)COC(=O)c1ccccc1OCc1c(C)noc1C | 16.8% |
| O=C1NN(c2ccc(Cl)c(Cl)c2)C(=O)/C1=C/c1cccc(OC(=O)c2cccs2)c1 | 8.75% |
| CC(C)c1ccc2[nH]c(O)c(N=NC(=O)c3ccc(CSc4nncn4C)cc3)c2c1 | 104% (active) |
| CN(C)c1ccc(NC(=O)Nc2cccc(Cl)c2)cc1 | 19.8% |
| Oc1ccc(-c2cnc(-c3ccc(O)cc3)nc2)cc1 | 16.1% |
| COc1ccc(/C=C2\Sc3ccc(C(=O)N4CCN(Cc5ccccc5)CC4)cc3N(C)C2=O)cc1OC | 46.9% (active) |
| CCc1ccc(OC)c(S(=O)(=O)Nc2ccc(Cc3ccncc3)cc2)c1 | 31.8% (active) |
| O=C1c2cccc3c([N+](=O)[O-])ccc(c23)C(=O)N1c1ccc(Cl)cn1 | 34.9% (active) |
| CCOc1ccc(NC(=S)NNc2ccnc3cc(Cl)ccc23)cc1 | 28.3% (active) |
| CCN(CC)C(=S)Sc1c(-c2ccccc2)c2cc(Cl)ccc2[nH]c1=O | 39.7% (active) |
| O=C1C=C(N2CCCCC2)c2ccccc2C1=O | 43% (active) |
| Cc1ccc(S(=O)(=O)N2CCN(C(=O)Cn3c(=O)cnc4ccccc43)CC2)cc1 | 25.8% |
| Clc1ccc2[nH]c3c(c2c1)CCc1cn[nH]c1-3 | 21.1% |
| Oc1ccc(/C=C/c2ccc3cccc(O)c3n2)cc1Br | 23.9% |
| CNc1ccc2c3c(cccc13)C(=O)N(C)C2=O | 71.2% (active) |

| SMILES | inhibition |
| --- | --- |
| Cc1cc(N/N=C/c2ccc(O)c(C)c2O)nc(-c2ccccc2O)n1 | 27.9% (active) |
| Cc1ccc(C)c(-n2c3nc(=O)[nH]c(=O)c-3cc3cc([N+](=O)[O-])ccc32)c1 | 24.5% |
| Cc1ccc2sc(NNC(=O)c3cc(=O)c4ccccc4o3)nc2c1C | 68.1% (active) |
| Oc1ccccc1-c1nc2c3ccccc3c3ccccc3c2[nH]1 | 21.4% |
| COc1ccc(-c2cc(-c3ccc(Cl)cc3)n[nH]2)c(O)c1 | 16.9% |
| CC(=O)c1c(C)n(-c2ccc(N(C)C)cc2)c2ccc(OCC(N)=O)cc12 | 23.7% |
| CCOC(=O)/C(=N\Nc1ccc(Cl)cc1)c1csc(Nc2ccccc2)n1 | 14.4% |
| Nc1ccc(N2CCCCC2)c2nonc12 | 11.3% |
| CCCOc1ccc([C@@H]2C3CN(C(=O)OCC)CC=C3C(C#N)=C(N)C2(C#N)C#N)cc1OC (stereo not given in full) | 53.6% (active) |
| Nc1[nH]n(-c2ccccc2)c(=O)c1N=Nc1ccc2c(c1)OCCO2 | 34.5% (active) |
| CC1=NN(c2ccccc2)C(=O)/C1=C/c1c(O)n(-c2ccc(F)c(Cl)c2)[nH]c1=O | 49% (active) |
| COc1ccc(NC(=O)Nc2cccc([N+](=O)[O-])c2)cc1Cl | 2.05% |
| Cc1ccc(S(=O)(=O)/N=C2/C=C(Sc3ncn[nH]3)C(=O)c3ccccc32)cc1 | 54.4% (active) |
| COc1cc2c(cc1OC)C(c1cc(Br)ccc1F)N(C(=O)CCl)CC2 (stereo not given) | 51.5% (active) |
| COc1ccc(S(=O)(=O)N2CCCCCC2)cc1NC(=O)Cc1cc(OC)c(OC)c(OC)c1 | 64% (active) |
| CCOc1ccc(C(=O)NC(C)CCc2ccccc2)cc1 (stereo not given) | -6.46% |
| O=C(N=Nc1c(O)n(Cc2ccccc2)c2ccccc12)c1cc2ccccc2cc1O | 54.8% (active) |
| O=C(c1sc2ccccc2c1Cl)N1CCN(c2ncccn2)CC1 | 24.4% |
| CC(C)Nc1nnc(SCC(=O)Nc2ccc3c(c2)C(=O)c2ccccc2C3=O)s1 | 36.4% (active) |
| CCOc1ccc(N=Nc2c(=O)[nH]n3c(=O)c4c([nH]c23)CCCC4)cc1 | 24.8% |
